From PubChem BioAssay (NCATS)
“And” between values parts separate entries of the source, which are not always exact repeats. Equal values may be shown once. Inconclusive results are not listed. Some structures have more than one record in an assay (separate samples or runs), and their calls can disagree. The source made the active and inactive calls. Unless noted, the call rests on the fitted dose curve; in most records, active means well fitted curve in the direction sought with a large enough effect; inconclusive means small, poorly fitted or top-dose-only effect, or another doubt; inactive means no such curve, though single readings can be large; an effect the other way counts as inactive or inconclusive.

Tests used:
[1] = NS1 protein of Zika virus - qHTS assay to identify small molecule inhibitors in human HEK 293 cells (AID 1347053); further: nearly all actives have a fitted effect of over 55% in size; further: potency means the concentration at half of the fitted maximal effect
Outline: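 HEK 293; 20 h pre-culture, 37 C/5% CO2; cpd 1 h pre-infection; ZIKV MR766, MOI = 0.5, 24 h, 37 C; TR-FRET NS1 readout (two anti-NS1 Abs); norm. to no-virus vs infected.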

[2] = qHTS of pediatric cancer cell lines to identify multiple opportunities for drug repurposing: Primary screen for TC32 cells (AID 1347089); further: nearly all actives have a fitted effect of over 60% in size; further: potency means the concentration at half of the fitted maximal effect; on activity change, negative = cytotoxic: on the % scale 0 is the no-effect control and ±100 the full control effect
Outline: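 In the primary qHTS, MIPE compounds were tested at 11 concentrations (0.78 nM to 46 µM) and NPC compounds at 8 (0.59 nM to 46 µM) on TC32 cells for 48 h. CellTiter-Glo luminescence gave viability.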

[3] = qHTS of pediatric cancer cell lines to identify multiple opportunities for drug repurposing: Primary screen for DAOY cells (AID 1347090); further: nearly all actives have a fitted effect of over 55% in size; further: potency means the concentration at half of the fitted maximal effect;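 on activity change, negative = cytotoxic: series mostly up to about 46 µM; plate controls were DMSO for no effect and bortezomib for full effect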
Outline: (§1)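 Cell viability, CellTiter-Glo luminescence; 500-1,000 cells/well, 8- or 11-point titration, 48 h compound exposure at 37 degrees C, 5% CO2. Controls: DMSO neutral, bortezomib 2.3 µM final as positive.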

[4] = qHTS of pediatric cancer cell lines to identify multiple opportunities for drug repurposing: Primary screen for SJ-GBM2 cells (AID 1347091); further: potency means the concentration at half of the fitted maximal effect;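 on activity change, negative = cytotoxic: plate controls were DMSO neutral control for no effect and bortezomib for full effect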
Outline: as §1

[5] = qHTS of pediatric cancer cell lines to identify multiple opportunities for drug repurposing: Primary screen for A673 cells (AID 1347092); further: nearly all actives have a fitted effect of over 45% in size; further: potency means the concentration at half of the fitted maximal effect; on activity change, negative = cytotoxic: on the % scale 0 is the no-effect control and ±100 the full control effect
Outline: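 48 h compound exposure, A673, 500-1,000 cells/well, 37 degrees C/5% CO2. MIPE: 11-point, 0.78 nM-46 µM; NPC: 8-point, 0.59 nM-46 µM (final). Readout CellTiter-Glo luminescence after 15 min RT.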

[6] = qHTS of pediatric cancer cell lines to identify multiple opportunities for drug repurposing: Primary screen for BT-37 cells (AID 1347094); further: potency means the concentration at half of the fitted maximal effect;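 on activity change, negative = cytotoxic: series mostly up to about 57 µM; plate controls were DMSO for no effect and bortezomib for full effect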
Outline: (§2)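 Cells seeded at 500-1,000 cells/well in growth media, rested 5 hours at 37 degrees C, 5% CO2, then dosed; MIPE compounds at 11-point (from 0.78 nM) and NPC at 8-point (from 0.59 nM) final concentrations. Viability by CellTiter-Glo luminescence after 48 hours.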

[7] = qHTS of pediatric cancer cell lines to identify multiple opportunities for drug repurposing: Primary screen for NB-EBc1 cells (AID 1347095); further: potency means the concentration at half of the fitted maximal effect;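 on activity change, negative = cytotoxic: plate controls were DMSO neutral control for no effect and bortezomib for full effect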
Outline: as §2

[8] = qHTS of pediatric cancer cell lines to identify multiple opportunities for drug repurposing: Primary screen for U-2 OS cells (AID 1347096);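 further: plate controls were DMSO wells for no effect and bortezomib positive control wells for full effect; nearly all actives have a fitted effect of over 50% in size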
Outline: (§3)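 Cells (500-1,000/well) rested 5 h, then received compounds for 48 h; metabolically active cells were measured by CellTiter-Glo luminescence. Final concentrations spanned up to 46 µM (MIPE, 11-point) or 0.59 nM-46 µM (NPC, 8-point) in primary screens, 11-point in follow-ups.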

[9] = qHTS of pediatric cancer cell lines to identify multiple opportunities for drug repurposing: Primary screen for Saos-2 cells (AID 1347097); further: on the % scale 0 is the no-effect control and ±100 the full control effect; nearly all actives have a fitted effect of over 40% in size
Outline: as §2

[10] = qHTS of pediatric cancer cell lines to identify multiple opportunities for drug repurposing: Primary screen for SK-N-SH cells (AID 1347098); further: nearly all actives have a fitted effect of over 65% in size; further: potency means the concentration at half of the fitted maximal effect; on activity change, negative = cytotoxic: on the % scale 0 is the no-effect control and ±100 the full control effect
Outline: as §3

[11] = qHTS of pediatric cancer cell lines to identify multiple opportunities for drug repurposing: Primary screen for SK-N-MC cells (AID 1347093); further: potency means the concentration at half of the fitted maximal effect;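 on activity change, negative = cytotoxic: series mostly up to about 46 µM; plate controls were DMSO neutral control for no effect and bortezomib for full effect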
Outline: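 Metabolically active cells were quantified by ATP-dependent luminescence (CellTiter-Glo, 15 min at room temperature) following 48 h treatment. Cells had been plated at 500-1,000 per well and settled for 5 h beforehand.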

[12] = qHTS of pediatric cancer cell lines to identify multiple opportunities for drug repurposing: Primary screen for NB1643 cells (AID 1347099); further: nearly all actives have a fitted effect of over 50% in size; further: potency means the concentration at half of the fitted maximal effect;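 on activity change, negative = cytotoxic: plate controls were DMSO neutral control for no effect and bortezomib positive control for full effect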
Outline: as §2

[13] = qHTS of pediatric cancer cell lines to identify multiple opportunities for drug repurposing: Primary screen for LAN-5 cells (AID 1347100); further: potency means the concentration at half of the fitted maximal effect;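 on activity change, negative = cytotoxic: plate controls were DMSO neutral control for no effect and bortezomib positive control for full effect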
Outline: as §3

[14] = biological target: T1, Tyrosine-protein phosphatase non-receptor type substrate 1 (Homo sapiens) + Leukocyte surface antigen CD47 (Homo sapiens) (UniProt P78324+Q08722); assay: CD47-SIRPalpha protein protein interaction - LANCE assay qHTS validation (AID 1347057; active means well fitted curve in the direction sought with a large enough effect in the signal ratio, with a control signal flat, not every such curve was filed as active; the % refers to the signal ratio; further: series mostly up to about 38 µM; 0% is about no effect)
T1 sequence (P78324 whole entry, looked up): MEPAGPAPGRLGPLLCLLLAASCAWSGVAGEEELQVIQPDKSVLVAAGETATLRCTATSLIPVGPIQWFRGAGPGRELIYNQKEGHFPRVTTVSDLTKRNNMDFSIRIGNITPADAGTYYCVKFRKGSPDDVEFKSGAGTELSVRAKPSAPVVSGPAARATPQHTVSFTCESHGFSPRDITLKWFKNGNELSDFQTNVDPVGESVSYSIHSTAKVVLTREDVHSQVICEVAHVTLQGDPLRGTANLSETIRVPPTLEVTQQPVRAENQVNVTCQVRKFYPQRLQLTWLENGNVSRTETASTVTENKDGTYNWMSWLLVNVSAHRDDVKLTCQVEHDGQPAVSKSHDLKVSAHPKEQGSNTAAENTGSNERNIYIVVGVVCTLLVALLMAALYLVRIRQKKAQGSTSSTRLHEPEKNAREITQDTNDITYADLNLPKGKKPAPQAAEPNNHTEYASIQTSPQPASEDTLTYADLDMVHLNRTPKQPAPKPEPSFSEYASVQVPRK
T1 sequence (Q08722 whole entry, looked up): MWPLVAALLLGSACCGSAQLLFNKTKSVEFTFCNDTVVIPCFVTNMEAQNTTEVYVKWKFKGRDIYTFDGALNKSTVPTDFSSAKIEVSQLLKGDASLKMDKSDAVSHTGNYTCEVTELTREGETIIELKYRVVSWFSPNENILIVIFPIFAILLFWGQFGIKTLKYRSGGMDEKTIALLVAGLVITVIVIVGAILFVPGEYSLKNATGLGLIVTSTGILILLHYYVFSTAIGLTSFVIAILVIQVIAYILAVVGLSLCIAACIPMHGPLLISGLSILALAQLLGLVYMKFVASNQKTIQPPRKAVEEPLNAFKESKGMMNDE
Outline: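 First, His-tagged CD47 and Eu-labelled anti-His antibody met the compound for 30 min; next, site-specifically biotinylated SIRPalpha was added for 30 min; finally streptavidin-APC was added before reading the TR-FRET ratio.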

[15] = biological target: T1, Tyrosine-protein phosphatase non-receptor type substrate 1 (Homo sapiens) + Leukocyte surface antigen CD47 (Homo sapiens); assay: CD47-SIRPalpha protein protein interaction - HTRF assay qHTS validation (AID 1347058; active means well fitted curve in the direction sought with a large enough effect in the signal ratio, not every such curve was filed as active; the % refers to the signal ratio;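 further: recombinant soluble extracellular CD47 with His tag and biotinylated SIRPalpha domains; series mostly up to about 38 µM; 0% is about no effect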)
Outline: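 TR-FRET read (Ch1/Ch2 ratio) of soluble extracellular CD47 and Avi-biotinylated SIRPalpha domains in PBS pH 7.4 with 0.05% IGEPAL; 7-point compound titration. Sequential 30 min room-temperature steps; non-biotinylated SIRPalpha as control inhibitor.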

[16] = biological target: T1, Tyrosine-protein phosphatase non-receptor type substrate 1 (Homo sapiens) + Leukocyte surface antigen CD47 (Homo sapiens); assay: CD47-SIRPalpha protein protein interaction - Alpha assay qHTS validation (AID 1347059);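 further: bead proximity luminescence from CD47 binding SIRPalpha after compound preincubation with SIRPalpha; on the % scale 0 is the no-effect control and ±100 the full control effect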
Outline: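 Binding is measured by AlphaScreen proximity: Ni-NTA acceptor beads capture His-CD47, streptavidin donor beads capture biotin-SIRPalpha. Each of three additions (SIRPalpha with compound, CD47, beads) incubates 30 min at room temperature protected from light.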

[17] = biological target: Parathyroid hormone/parathyroid hormone-related peptide receptor (Homo sapiens) (UniProt Q03431); assay: qHTS for PTHR1 Agonists: Optimization Screen against the NCGC LOPAC library (AID 1347079);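 further: GloSensor cAMP luminescence in HEK-293 GP2 cells expressing human PTHR1 with IBMX; 0% is about no effect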
Chain of Parathyroid hormone/parathyroid hormone-related peptide receptor (Homo sapiens) (Q03431 whole entry, looked up): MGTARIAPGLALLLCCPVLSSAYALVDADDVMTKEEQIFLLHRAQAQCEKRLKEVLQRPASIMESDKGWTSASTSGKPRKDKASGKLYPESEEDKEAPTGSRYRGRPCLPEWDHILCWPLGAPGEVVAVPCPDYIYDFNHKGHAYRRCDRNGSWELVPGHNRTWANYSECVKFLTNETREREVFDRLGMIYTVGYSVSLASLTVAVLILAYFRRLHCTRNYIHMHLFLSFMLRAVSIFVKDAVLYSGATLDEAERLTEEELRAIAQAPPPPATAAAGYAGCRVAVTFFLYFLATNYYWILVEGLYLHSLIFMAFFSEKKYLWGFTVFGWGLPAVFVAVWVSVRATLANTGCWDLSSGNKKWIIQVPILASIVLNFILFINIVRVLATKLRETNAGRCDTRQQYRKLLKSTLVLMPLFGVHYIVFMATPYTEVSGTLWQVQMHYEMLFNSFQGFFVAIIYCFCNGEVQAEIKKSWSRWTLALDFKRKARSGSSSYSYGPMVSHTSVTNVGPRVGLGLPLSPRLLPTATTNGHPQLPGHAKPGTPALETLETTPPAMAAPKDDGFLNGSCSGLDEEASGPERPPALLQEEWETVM
Outline: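 Compounds were tested across a qHTS titration. PTHR1-expressing GP2 cells report cAMP rises via GloSensor luminescence after 1 hr compound exposure at 37C with IBMX present.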

O=C(NC(Cc1cc(=O)[nH]c2ccccc12)C(=O)O)c1ccc(Cl)cc1 (configuration not stated)
inactive: Potency [1] | Potency [2] | Potency [3] | Potency [4] | Potency [5] | Potency [6] | Potency [7] | Potency [8] | Potency [9] | Potency [10]

Cc1ncc([N+](=O)[O-])n1CC(C)O (configuration not stated)
inactive: Potency [1] | Potency [2] | Potency [3] | Potency [4] | Potency [5] | Potency [11] | Potency [6] | Potency [7] | Potency [8] | Potency [9] | Potency [10] | Potency [12] | Potency [13]

S=c1nc[nH]c2nc[nH]c12
inactive: Potency [9] | Potency [10]
active: Potency [1] 14.8 µM | Potency [2] 8.36 µM and 20.8 µM | Potency [3] 2.66 µM and 5.9 µM | Potency [4] 1.19 µM and 3.32 µM | Potency [5] 1.33 µM | Potency [11] 11.8 µM | Potency [6] 2.46 µM and 3.43 µM | Potency [13] 1.5 µM and 2.96 µM

COCCCN1CCC(NC(=O)c2cc(Cl)c(N)c3c2OCC3)CC1
inactive: Potency [1] | Potency [2] | Potency [3] | Potency [4] | Potency [5] | Potency [11] | Potency [6] | Potency [7] | Potency [9] | Potency [10] | Potency [12] | Potency [13]

Cn1c(NCCN(CCO)CCCc2ccc([N+](=O)[O-])cc2)cc(=O)n(C)c1=O
inactive: Potency [1] | Potency [2] | Potency [3] | Potency [4] | Potency [5] | Potency [6] | Potency [7] | Potency [8] | Potency [9] | Potency [10]

CN(C)C(=O)[C@H](O)[C@H](Cc1ccccc1)NC(=O)c1cc2cc(Cl)ccc2[nH]1
inactive: Potency [1] | outcome [14] | outcome [15] | Potency [16] | Potency [6] | Potency [8]
active: Potency [3] 7.43 µM | Potency [4] 4.69 µM | Potency [11] 1.18 µM | Potency [7] 3.32 µM

CCC(C)(Oc1ccc(C2(c3ccc(OC(C)(CC)C(=O)O)cc3)CCCCC2)cc1)C(=O)O (configuration not stated)
inactive: Potency [1] | Potency [2] | Potency [3] | Potency [4] | Potency [5] | Potency [11] | Potency [6] | Potency [8] | Potency [10] | Potency [12] | Potency [13]

CCN(CCO)CCCC(C)Nc1ccnc2cc(Cl)ccc12 (configuration not stated)
inactive: Potency [1] | Potency [2] | Potency [3] | activity change, negative = cytotoxic [4] 13.4% [at 4.84 µM] | activity change, negative = cytotoxic [11] -1.47% [at 4.84 µM] | activity change, negative = cytotoxic [6] 5.71% [at 6.03 µM] | activity change, negative = cytotoxic [7] 13.9% [at 4.84 µM] | Potency [9] | activity change, negative = cytotoxic [10] -2.15% [at 6 µM] | activity change, negative = cytotoxic [12] 19.4% [at 4.84 µM] | activity change, negative = cytotoxic [13] 22.8% [at 4.84 µM]
active: Potency [11] 2.96 µM | Potency [6] 3.85 µM | Potency [7] 1.18 µM | Potency [13] 3.72 µM

COc1cc2c(N3CCN(C(=O)Nc4ccc(OC(C)C)cc4)CC3)ncnc2cc1OCCCN1CCCCC1
active: Potency [5] 29.6 µM | Potency [11] 23.5 µM | Potency [10] 27.1 µM and 17.2 µM | Potency [13] 18.7 µM
inactive: Potency [1] | Potency [2] | Potency [3] | Potency [4] | Potency [8]

Clc1ccc2c(N3CCN(CCCN4CCN(c5ccnc6cc(Cl)ccc56)CC4)CC3)ccnc2c1
inactive: Potency [1] | outcome [14] | outcome [15] | Potency [16] | Potency [3] | Potency [4] | Potency [11] | Potency [6] | Potency [8] | Potency [9] | Potency [10] | Potency [12]

C[C@@H](c1ncncc1F)[C@](O)(Cn1cncn1)c1ccc(F)cc1F
inactive: Potency [1] | outcome [14] | outcome [15] | Potency [16] | Potency [2] | Potency [4] | Potency [6] | Potency [10] | Potency [12] | Potency [13]

C=CCc1cc(OC)c(O)c(C(=O)NCCO)c1
inactive: Potency [1] | Potency [2] | Potency [3] | Potency [4] | Potency [5] | Potency [11] | Potency [6] | Potency [7] | Potency [9] | Potency [10] | Potency [12] | Potency [13]

O=C(O)c1cn(-c2ccc(F)cc2)c2cc(N3CCNCC3)c(F)cc2c1=O
inactive: Potency [1] | Potency [2] | Potency [3] | Potency [4] | Potency [5] | Potency [11] | Potency [6] | Potency [7] | Potency [9] | Potency [10] | Potency [12] | Potency [13]

Oc1ccc(OCc2ccccc2)cc1
inactive: Potency [1] | Potency [2] | Potency [3] | Potency [4] | Potency [5] | Potency [11] | Potency [6] | Potency [7] | Potency [8] | Potency [9] | Potency [10] | Potency [12]

Cc1cccc(C#Cc2ccccc2)n1
inactive: Potency [1] | outcome [14] | Potency [16] | outcome [17] | Potency [3] | Potency [4] | Potency [6] | Potency [7] | Potency [13]

COc1ccc(C2(C#N)CCC(C(=O)O)CC2)cc1OC1CCCC1 (configuration not stated)
active: Potency [11] 16.6 µM | Potency [12] 11.8 µM
inactive: Potency [1] | Potency [2] | Potency [3] | Potency [4] | Potency [6] | Potency [7] | Potency [8] | Potency [9]

CCC1=C(C)CN(C(=O)NCCc2ccc(S(=O)(=O)NC(=O)NC3CCC(C)CC3)cc2)C1=O (configuration not stated)
inactive: Potency [1] | Potency [2] | Potency [3] | Potency [4] | Potency [5] | Potency [11] | Potency [6] | Potency [7] | Potency [8] | Potency [9] | Potency [10] | Potency [12] | Potency [13]

CC(C)(S)[C@@H](N)C(=O)O
inactive: Potency [1] | Potency [2] | Potency [3] | Potency [4] | Potency [11] | Potency [6] | Potency [7] | Potency [8] | Potency [9] | Potency [10] | Potency [12] | Potency [13]
